Test [1] is described as follows: NCI Yeast Anticancer Drug Screen. Data for the rad50 strain (AID 155).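 Also: 0% = growth of vehicle-only cultures of the same strain.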 The following applies: S. cerevisiae rad50 strain growth inhibition, stronger effect = higher value. A digest of the protocol: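 Vehicle-treated cultures provide the reference for the growth inhibition reported for compound-exposed, repair-deficient yeast.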
A short description of test [2]: NCI Yeast Anticancer Drug Screen. Data for the mec2-1 strain (AID 157). The following applies: S. cerevisiae mec2-1 strain, stronger effect = higher value. A digest of the protocol:
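Using mec2-1 yeast: add compound, measure growth, express inhibition versus vehicle-treated cultures.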

Test [3] can be described thus: NCI Yeast Anticancer Drug Screen. Data for the sgs1 mgt1 strain (AID 161).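 Also: 0% = growth of cultures given vehicle only.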 The settings on record: S. cerevisiae sgs1 mgt1 strain, stronger effect = higher value. A digest of the protocol:
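Yeast cells carrying a defined DNA-repair defect were exposed to test compounds. Growth inhibition was measured relative to vehicle-treated controls.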

Test [4] is described as follows: NCI Yeast Anticancer Drug Screen. Data for the cln2 rad14 strain (AID 165).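 Also: 0% = growth equal to vehicle treated cultures.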 The settings on record: S. cerevisiae cln2 rad14 strain, stronger effect = higher value. A digest of the protocol:
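Yeast strain cln2 rad14, bearing defects in cell cycle control and DNA repair, serves as the test system; values reflect growth inhibition compared with vehicle.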

The nature of test [5]: NCI Yeast Anticancer Drug Screen. Data for the bub3 strain (AID 167). The settings on record: S. cerevisiae bub3 mutant strain, stronger effect = higher value. A digest of the protocol:
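Mutant yeast screening strain plus compound; vehicle-treated cultures serve as the 0% inhibition reference.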

Test [6] is described as follows: NCI Yeast Anticancer Drug Screen. Data for the mlh1 rad18 strain (AID 175). The following applies: S. cerevisiae mlh1 rad18 strain growth inhibition, stronger effect = higher value. A digest of the protocol:
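Steps: expose repair-defective yeast to compound; measure growth; express inhibition against vehicle-treated controls.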

The mark [7] stands for this setting: at 5.0 µM (retest, dose inferred, filed as 0.5).
Where [8] appears, read: at 50.0 µM (retest, dose inferred, filed as 5.0).

This is part of a sample that, as a whole, favours compounds with a hit. Of some 79,000 tested, about 15% had one in any assay. Unmarked numbers belong to inactive results. Calls of active or inactive are those of the source. Rule as the data show it: active = growth inhibition above about 70%; inactive = the rest.

Consider `O=C(CC(=O)c1cc(Cl)ccc1O)c1cccnc1`, for which the growth inhibition in test [1] (setting [7]) was 2%; in test [1] (setting [8]), 95% (active); in test [1] (at 50.0 µM), 68%; in test [2] (setting [7]) it was 2%; in test [2] (setting [8]), 49%; in test [2] (at 50.0 µM), 17.9%. The growth inhibition in test [3] (setting [7]) is 1%; in test [3] (setting [8]) it was 91% (active); in test [3] (at 50.0 µM) it was 49.9%; in test [4] (setting [7]), 7%; in test [4] (setting [8]), 49%; in test [4] (at 50.0 µM) it was -21.1%. Also, the growth inhibition in test [5] (setting [7]) is 4%; in test [5] (setting [8]), 94% (active); in test [5] (at 50.0 µM), -16.1%; in test [6] (setting [7]), 2%; in test [6] (setting [8]), 99% (active); in test [6] (at 50.0 µM) it was 47%.
Take `CN(C)C(=O)c1cc(Br)cc(-c2ccccc2)c1O`: the growth inhibition was 4% in test [1] (setting [7]); 77% (active) in test [1] (setting [8]); 55.1% in test [1] (at 50.0 µM); 0% in test [2] (setting [7]); 84% (active) in test [2] (setting [8]); 73% (active) in test [2] (at 50.0 µM). For the same compound, the growth inhibition is 3% in test [3] (setting [7]); 86% (active) in test [3] (setting [8]); 75.8% (active) in test [3] (at 50.0 µM); 2% in test [4] (setting [7]); 63% in test [4] (setting [8]); 38.6% in test [4] (at 50.0 µM). The growth inhibition in test [5] (setting [7]) was 1%; in test [5] (setting [8]) it was 88% (active); in test [5] (at 50.0 µM), 87.5% (active); in test [6] (setting [7]) it was -4%; in test [6] (setting [8]) it was 92% (active); in test [6] (at 50.0 µM), 51.8%.
For `CCC(C)(O)C#Cc1ccc(C)nc1` (stereo unspecified), the growth inhibition in test [1] (setting [7]) was 2%; in test [1] (setting [8]) it was 6%; in test [1] (at 50.0 µM) it was 16.1%; in test [2] (setting [7]) it was 0%; in test [2] (setting [8]), 3%; in test [2] (at 50.0 µM) it was 9.4%. Further, the growth inhibition in test [3] (setting [7]) was -2%; in test [3] (setting [8]) it was 2%; in test [3] (at 50.0 µM), 7.7%; in test [4] (setting [7]), 0%; in test [4] (setting [8]), -1%; in test [4] (at 50.0 µM), 14.5%. In addition, the growth inhibition in test [5] (setting [7]) was 1%; in test [5] (setting [8]), -1%; in test [5] (at 50.0 µM), 13.8%; in test [6] (setting [7]), -12%; in test [6] (setting [8]), 4%; in test [6] (at 50.0 µM) it was 0.4%.
For the compound `CC(=NCC(=O)O)c1ccccc1`, the growth inhibition in test [1] (setting [7]) was -12%; in test [1] (setting [8]), -6%; in test [1] (at 50.0 µM), 48.5%; in test [2] (setting [7]) it was -6%; in test [2] (setting [8]) it was -3%; in test [2] (at 50.0 µM), -20.2%. In addition, the growth inhibition in test [3] (setting [7]) is -8%; in test [3] (setting [8]) it was -4%; in test [3] (at 50.0 µM) it was -52.9%; in test [4] (setting [7]), 2%; in test [4] (setting [8]), -6%; in test [4] (at 50.0 µM) it was -4.8%. The growth inhibition in test [5] (setting [7]) is 10%; in test [5] (setting [8]) it was 13%; in test [5] (at 50.0 µM), -22.1%; in test [6] (setting [7]), -4%; in test [6] (setting [8]), 1%; in test [6] (at 50.0 µM) it was -5.7%.
Take `COCCn1cc(F)c(=O)[nH]c1=O`: the growth inhibition in test [1] (setting [7]) was 15%; in test [1] (setting [8]) it was 16%; in test [1] (at 50.0 µM), -8.7%; in test [2] (setting [7]) it was 0%; in test [2] (setting [8]), 2%; in test [2] (at 50.0 µM), -2.25%. Also, the growth inhibition in test [3] (setting [7]) was 3%; in test [3] (setting [8]), 47%; in test [3] (at 50.0 µM), 33.2%; in test [4] (setting [7]), 6%; in test [4] (setting [8]) it was 8%; in test [4] (at 50.0 µM) it was 46.3%. Moreover, the growth inhibition in test [5] (setting [7]) is 8%; in test [5] (setting [8]) it was 5%; in test [5] (at 50.0 µM) it was -20.6%; in test [6] (setting [7]) it was 9%; in test [6] (setting [8]), 20%; in test [6] (at 50.0 µM) it was -5.45%.
With `Nc1nc(Cc2ccccc2)nc(Cc2ccccc2)c1-c1ccccc1`, the growth inhibition in test [1] (setting [7]) is 25%; in test [1] (setting [8]) it was 97% (active); in test [1] (at 50.0 µM), 96.4% (active); in test [2] (setting [7]) it was -2%; in test [2] (setting [8]) it was 98% (active); in test [2] (at 50.0 µM), 96.5% (active). The growth inhibition is 6% in test [3] (setting [7]); 98% (active) in test [3] (setting [8]); 96.8% (active) in test [3] (at 50.0 µM); 4% in test [4] (setting [7]); 95% (active) in test [4] (setting [8]); 94.1% (active) in test [4] (at 50.0 µM). The growth inhibition in test [5] (setting [7]) is 15%; in test [5] (setting [8]) it was 98% (active); in test [5] (at 50.0 µM), 96% (active); in test [6] (setting [7]), 4%; in test [6] (setting [8]), 97% (active); in test [6] (at 50.0 µM) it was 95.6% (active).
For the compound `CCC(=O)/C(=C\c1ccccc1)C(=O)C(C)CN(C)C` (stereo unspecified), the growth inhibition in test [1] (setting [7]) is 9%; in test [1] (setting [8]), 23%; in test [1] (at 50.0 µM), 7%; in test [2] (setting [7]) it was 13%; in test [2] (setting [8]), 16%; in test [2] (at 50.0 µM), 17.6%. The growth inhibition is 12% in test [3] (setting [7]); 16% in test [3] (setting [8]); 26.6% in test [3] (at 50.0 µM); 20% in test [4] (setting [7]); 25% in test [4] (setting [8]); 25.8% in test [4] (at 50.0 µM). Besides, the growth inhibition in test [5] (setting [7]) was 10%; in test [5] (setting [8]), 15%; in test [5] (at 50.0 µM), 33.8%; in test [6] (setting [7]), 16%; in test [6] (setting [8]) it was 24%; in test [6] (at 50.0 µM) it was 51.8%.

The record behind these values is PubChem BioAssay (NCI).
